Results published in ChEMBL document CHEMBL5598561, “ASAP - In vitro binding kinetics” (2024).

Biological target: Nonstructural protein 3 (Zika virus) (UniProt A0A024AXB9)
Details: PRVABC59, Concentration 10.0 uM

Sequence of Nonstructural protein 3 (Zika virus) (A0A024AXB9 as listed by the source): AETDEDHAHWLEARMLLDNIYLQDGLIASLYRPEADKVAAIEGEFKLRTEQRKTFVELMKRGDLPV

For `N[C@H]1Cc2ccc(NC(=O)c3cc(Cl)cc4[nH]ncc34)cc2C1`, the pKD (Immobilization level 3900.0 pg/mm2, Rmax 32.0 pg/mm2, ka 340293.713 M-1s-1, kd 0.278 1/s) was 6.09, the pKD (Immobilization level 4900.0 pg/mm2, Rmax 50.0 pg/mm2, ka 211944.111 M-1s-1, kd 0.288 1/s) was 5.87 and the pKD (Immobilization level 5500.0 pg/mm2, Rmax 52.0 pg/mm2, ka 230237.04 M-1s-1, kd 0.293 1/s) was 5.9. It also gave a pKD (Immobilization level 10000.0 pg/mm2, Rmax 43.0 pg/mm2, ka 451655.452 M-1s-1, kd 0.518 1/s) of 5.94, a pKD (Immobilization level 12000.0 pg/mm2, Rmax 66.0 pg/mm2, ka 170946.752 M-1s-1, kd 0.316 1/s) of 5.73 and a pKD (Immobilization level 13000.0 pg/mm2, Rmax 60.0 pg/mm2, ka 295502.849 M-1s-1, kd 0.406 1/s) of 5.86.

`CC(=O)Nc1cc(Br)cc(C(=O)Nc2ccc3c(c2)CNC3)c1` showed a pKD (Immobilization level 3900.0 pg/mm2, Rmax 40.0 pg/mm2, ka 607998.487 M-1s-1, kd 0.155 1/s) of 6.59, a pKD (Immobilization level 4900.0 pg/mm2, Rmax 52.0 pg/mm2, ka 391367.264 M-1s-1, kd 0.17 1/s) of 6.36 and a pKD (Immobilization level 5500.0 pg/mm2, Rmax 55.0 pg/mm2, ka 425641.507 M-1s-1, kd 0.187 1/s) of 6.36. The pKD (Immobilization level 10000.0 pg/mm2, Rmax 42.0 pg/mm2, ka 618288.109 M-1s-1, kd 0.171 1/s) was 6.56, the pKD (Immobilization level 12000.0 pg/mm2, Rmax 74.0 pg/mm2, ka 318554.659 M-1s-1, kd 0.182 1/s) was 6.24 and the pKD (Immobilization level 13000.0 pg/mm2, Rmax 61.0 pg/mm2, ka 520517.585 M-1s-1, kd 0.161 1/s) was 6.51.

Molecule `O=C(Nc1ccc2c(c1)CNCCC2)c1cc(Cl)cc2[nH]ncc12` has a pKD (Immobilization level 3900.0 pg/mm2, Rmax 31.0 pg/mm2, ka 773276.281 M-1s-1, kd 0.645 1/s) of 6.08, a pKD (Immobilization level 4900.0 pg/mm2, Rmax 48.0 pg/mm2, ka 455527.731 M-1s-1, kd 0.593 1/s) of 5.89 and a pKD (Immobilization level 5500.0 pg/mm2, Rmax 50.0 pg/mm2, ka 530646.741 M-1s-1, kd 0.578 1/s) of 5.96. For the same molecule, the pKD (Immobilization level 10000.0 pg/mm2, Rmax 36.0 pg/mm2, ka 650451.64 M-1s-1, kd 0.663 1/s) was 5.99, the pKD (Immobilization level 12000.0 pg/mm2, Rmax 60.0 pg/mm2, ka 669381.958 M-1s-1, kd 0.419 1/s) was 6.2 and the pKD (Immobilization level 13000.0 pg/mm2, Rmax 48.0 pg/mm2, ka 553000.714 M-1s-1, kd 0.56 1/s) was 5.99.

`CNCc1ccc(NC(=O)c2cc(Cl)cc3[nH]ncc23)cc1` was tested, and the pKD (Immobilization level 3900.0 pg/mm2, Rmax 37.0 pg/mm2, ka 226628.924 M-1s-1, kd 2.375 1/s) was 4.98, the pKD (Immobilization level 4900.0 pg/mm2, Rmax 68.0 pg/mm2, ka 224620.672 M-1s-1, kd 2.867 1/s) was 4.89 and the pKD (Immobilization level 5500.0 pg/mm2, Rmax 65.0 pg/mm2, ka 234270.717 M-1s-1, kd 2.589 1/s) was 4.96. The pKD (Immobilization level 10000.0 pg/mm2, Rmax 32.0 pg/mm2, ka 593939.753 M-1s-1, kd 4.324 1/s) was 5.14, the pKD (Immobilization level 12000.0 pg/mm2, Rmax 64.0 pg/mm2, ka 470578.84 M-1s-1, kd 3.187 1/s) was 5.17 and the pKD (Immobilization level 13000.0 pg/mm2, Rmax 38.0 pg/mm2, ka 481481.04 M-1s-1, kd 3.216 1/s) was 5.17.

Work on `CNCc1cccc(NC(=O)c2cc(Cl)cc3[nH]ncc23)c1` yielded a pKD (Immobilization level 3900.0 pg/mm2, Rmax 52.0 pg/mm2, ka 146599.437 M-1s-1, kd 4.892 1/s) of 4.48, a pKD (Immobilization level 4900.0 pg/mm2, Rmax 92.0 pg/mm2, ka 51361.571 M-1s-1, kd 2.243 1/s) of 4.36 and a pKD (Immobilization level 5500.0 pg/mm2, Rmax 53.0 pg/mm2, ka 187092.368 M-1s-1, kd 3.041 1/s) of 4.79. For the same molecule, the pKD (Immobilization level 12000.0 pg/mm2, Rmax 56.0 pg/mm2, ka 231928.789 M-1s-1, kd 3.617 1/s) was 4.81.

In the case of `NCc1ccc(NC(=O)c2cc(Cl)cc3[nH]ncc23)cc1F`, the pKD (Immobilization level 3900.0 pg/mm2, Rmax 23.0 pg/mm2, ka 241912.451 M-1s-1, kd 2.753 1/s) is reported as 4.94, the pKD (Immobilization level 4900.0 pg/mm2, Rmax 19.0 pg/mm2, ka 418363.843 M-1s-1, kd 3.02 1/s) is reported as 5.14 and the pKD (Immobilization level 5500.0 pg/mm2, Rmax 22.0 pg/mm2, ka 268076.557 M-1s-1, kd 2.711 1/s) is reported as 5. For the same molecule, the pKD (Immobilization level 12000.0 pg/mm2, Rmax 15.0 pg/mm2, ka 138303.314 M-1s-1, kd 1.565 1/s) was 4.95 and the pKD (Immobilization level 13000.0 pg/mm2, Rmax 64.0 pg/mm2, ka 32485.569 M-1s-1, kd 2.272 1/s) was 4.16.

For `CC(C)COc1ccc(Cl)cc1C(=O)Nc1ccc2c(c1)CNC2`, the pKD (Immobilization level 10000.0 pg/mm2, Rmax 31.0 pg/mm2, ka 259814.072 M-1s-1, kd 6.366 1/s) was 4.61, the pKD (Immobilization level 12000.0 pg/mm2, Rmax 37.0 pg/mm2, ka 228783.03 M-1s-1, kd 3.033 1/s) was 4.88 and the pKD (Immobilization level 13000.0 pg/mm2, Rmax 33.0 pg/mm2, ka 351290.772 M-1s-1, kd 5.134 1/s) was 4.83.

Work on `O=C(Nc1ccc2c(c1)OCCNC2)c1cc(Cl)cc2[nH]ncc12` yielded a pKD (Immobilization level 10000.0 pg/mm2, Rmax 33.0 pg/mm2, ka 475344.334 M-1s-1, kd 1.334 1/s) of 5.55, a pKD (Immobilization level 12000.0 pg/mm2, Rmax 41.0 pg/mm2, ka 216924.489 M-1s-1, kd 0.865 1/s) of 5.4 and a pKD (Immobilization level 13000.0 pg/mm2, Rmax 42.0 pg/mm2, ka 331181.332 M-1s-1, kd 1.11 1/s) of 5.47.

`N[C@H]1CCc2ccc(NC(=O)c3cc(Cl)cc4[nH]ncc34)cc21` gave a pKD (Immobilization level 3900.0 pg/mm2, Rmax 29.0 pg/mm2, ka 348858.596 M-1s-1, kd 0.945 1/s) of 5.57, a pKD (Immobilization level 4900.0 pg/mm2, Rmax 45.0 pg/mm2, ka 214378.611 M-1s-1, kd 0.858 1/s) of 5.4 and a pKD (Immobilization level 5500.0 pg/mm2, Rmax 42.0 pg/mm2, ka 277409.149 M-1s-1, kd 0.816 1/s) of 5.53. It also gave a pKD (Immobilization level 10000.0 pg/mm2, Rmax 43.0 pg/mm2, ka 267738.182 M-1s-1, kd 1.043 1/s) of 5.41, a pKD (Immobilization level 12000.0 pg/mm2, Rmax 61.0 pg/mm2, ka 230496.11 M-1s-1, kd 0.784 1/s) of 5.47 and a pKD (Immobilization level 13000.0 pg/mm2, Rmax 48.0 pg/mm2, ka 351322.313 M-1s-1, kd 0.852 1/s) of 5.62.

`N[C@H]1CCCc2ccc(NC(=O)c3cc(Cl)cc4[nH]ncc34)cc21` showed a pKD (Immobilization level 3900.0 pg/mm2, Rmax 27.0 pg/mm2, ka 296746.451 M-1s-1, kd 1.513 1/s) of 5.29, a pKD (Immobilization level 4900.0 pg/mm2, Rmax 56.0 pg/mm2, ka 115778.511 M-1s-1, kd 1.284 1/s) of 4.96 and a pKD (Immobilization level 5500.0 pg/mm2, Rmax 46.0 pg/mm2, ka 170057.868 M-1s-1, kd 1.305 1/s) of 5.12. The pKD (Immobilization level 10000.0 pg/mm2, Rmax 44.0 pg/mm2, ka 295859.47 M-1s-1, kd 1.578 1/s) was 5.27, the pKD (Immobilization level 12000.0 pg/mm2, Rmax 41.0 pg/mm2, ka 173417.805 M-1s-1, kd 0.975 1/s) was 5.25 and the pKD (Immobilization level 13000.0 pg/mm2, Rmax 62.0 pg/mm2, ka 213953.785 M-1s-1, kd 1.191 1/s) was 5.25.
